Test results from PubChem BioAssay AID1851 (National Center for Advancing Translational Sciences (NCATS), 2009).
Values joined by “and” are separate entries in the source; they are usually repeats but may differ in a detail not shown here. Equal values may be shown once. The whole screen tested about 16,000 compounds, of which about 2,600 (16%) were called active. Roughly 20% stayed inconclusive and do not appear here. Calls come from the whole dose curve; as a rule, active = well fitted curve in the direction sought with a large enough effect; inconclusive = small, poorly fitted or top-dose-only effect, or effect the other way; inactive = no such curve, though single readings can be large or run the other way. These entries were drawn from the full list. Where a structure was tested more than once in an assay, its records may differ in their call. Square brackets hold non-standard residues; d marks the D form. Peptide text beside a SMILES is read from it. * marks the point of attachment. ξ: configuration not given here. Cbz = O=C(OCc1ccccc1)*; OBn = c1ccc(CO*)cc1; ξP = O=C(O)C1CCCN1

The compounds below were run against Cytochrome P450 2D6 (Homo sapiens) (UniProt P10635) (assay: Cytochrome panel assay with activity outcomes). Conditions: recombinant CYP, pro-luciferin dealkylation, luminescence, p450-cyp2d6; series mostly up to 57.1 µM; activity, negative = inhibition: at the top concentration.
% is set by controls: 0 for no effect and ±100 for the full control effect.

Chain of Cytochrome P450 2D6 (Homo sapiens) (P10635 whole entry, looked up): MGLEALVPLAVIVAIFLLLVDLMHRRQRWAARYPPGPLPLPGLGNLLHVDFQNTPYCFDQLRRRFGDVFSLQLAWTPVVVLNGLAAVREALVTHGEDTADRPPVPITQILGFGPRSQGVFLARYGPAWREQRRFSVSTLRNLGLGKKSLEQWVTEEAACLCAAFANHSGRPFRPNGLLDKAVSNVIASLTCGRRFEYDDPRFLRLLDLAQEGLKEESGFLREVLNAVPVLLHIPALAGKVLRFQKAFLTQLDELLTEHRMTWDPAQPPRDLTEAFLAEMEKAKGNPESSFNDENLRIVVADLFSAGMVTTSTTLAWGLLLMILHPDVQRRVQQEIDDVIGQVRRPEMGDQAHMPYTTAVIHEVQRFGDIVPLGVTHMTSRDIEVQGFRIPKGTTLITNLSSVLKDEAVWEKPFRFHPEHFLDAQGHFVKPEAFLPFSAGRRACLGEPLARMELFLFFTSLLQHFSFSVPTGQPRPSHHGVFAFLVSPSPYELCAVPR

Structure (SMILES)	activity, negative = inhibition	AC50
CCC/C=C(\CCC)C(NC(=O)c1cccs1)c1ccc(C(=O)OC)cc1 (centres undefined)	-6% (inactive)	
Cc1ccc(=O)n(-c2ccccc2)c1	-4.98% (inactive)	
CC(=O)N/N=C/c1cc([N+](=O)[O-])ccc1OCCOc1ccccc1		0.0562 µM (active)
CCCN(CCO)Cc1ccc(F)c(Br)c1		7.94 µM (active)
C=CCc1cc(C=O)cc(OC)c1OCc1ccc(Cl)cc1	-12.6% (inactive)	
COc1ccc(COC(=O)N/N=C2/C[C@@H](O)[C@@H](O)[C@@H]3[C@@H]4C(=O)N(C(C)(C)C)C(=O)[C@H]4CC[C@@H]23)cc1	12.5% [at 11.4 µM] (inactive)	
Cc1cnc(NC(=O)CCCc2nc3ccccc3s2)s1	-11% (inactive)	
COC(=O)Cn1nc(-c2ccccc2)n(-c2ccccc2)c1=S	-2.62% (inactive)	
CCCNC(=O)OC[C@@H]1O[C@H](CCO/N=C\c2ccc(C(=O)N3[C@H](c4ccc(C)cc4)[C@@H](C)CC[C@H]3C(=O)OC)cc2)C=C[C@@H]1Oc1ccc(OC)cc1	9.53% [at 11.4 µM] (inactive)	
CCCCn1nc2cc(C(=O)NCc3ccc(C(F)(F)F)cc3C(F)(F)F)ccc2c1OCC	-27.7% (inactive)	
O=C(CN1CCN(c2ncccn2)CC1)NCCC1=CCCCC1		2.82 µM (active)
CCNc1ncc2nc(CCc3ccccc3)c(=O)n(C3CC3)c2n1		0.398 µM (active)
CC(=O)Nc1ccc(NC(=O)CC2Nc3cccc4cccc(c34)NC2=O)cc1 (centres undefined)	-14.1% (inactive)	
COC(=O)[C@@]1(Cc2ccc(OC)cc2)[C@@H]2[C@@H](CC(=O)[C@H]2CC(=O)C(=O)N2CCCC2)CN1C(=O)c1ccccc1	-5.43% (inactive)	
COc1cc(/C=N/NC(N)=O)c(Br)cc1OCC(=O)Nc1ccccc1C	-16.2% (inactive)	
COc1ccc(C(CNC(=O)c2cc(=O)[nH]c3ccccc23)N2CCCC2)cc1 (centres undefined)		14.1 µM (active)
O=c1c(-c2ccc(F)c(F)c2)nc2cncnc2n1C1CC1	-0.558% (inactive)	
O=C(COc1ccc([N+](=O)[O-])cc1)NN=C1CCCC1	-17.7% (inactive)	
Cc1[nH]nc(Nc2ccccc2)c1[N+](=O)[O-]		10 µM (active)
Cc1cccc(Oc2coc3cc(OC(=O)c4cccs4)ccc3c2=O)c1	-22.9% (inactive)	
Cc1nc2ccccc2nc1SCC(=O)N1CCC(C)CC1	-27.1% (inactive)	
O=C1NC(O)=NC1(c1ccccc1)c1ccccc1	1.34% (inactive)	
COC(=O)c1ccc(NC(=O)c2ccccc2)o1	12.2% (inactive)	

Structure (SMILES)	activity, negative = inhibition	AC50
Cc1cccc(CNc2cc(-c3ccc(N(C)C)cc3)ncn2)c1	-15.8% (inactive)	
COc1cc(C2C(=O)N(C3CCCC3)CC(=O)N2Cc2ccco2)ccc1OC(C)C (centres undefined)	4.45% (inactive)	
C[C@@H](C1=C(CCN(C)C)Cc2ccccc21)c1ccccn1		12.6 µM (active)
CCCOC(=O)c1ccc(NC(=O)c2cn(CC)c3nc(C)ccc3c2=O)cc1	-27.3% (inactive)	
O=C1c2cccc([N+](=O)[O-])c2C(=O)N1c1ncn[nH]1	10.8% [at 11.4 µM] (inactive)	
O=C(c1cc(O)c(O)c([N+](=O)[O-])c1)c1ccccc1F	0.213% (inactive)	
O=C(c1cccc(F)c1)N1CCC[C@@]2(CCN(c3ccccc3)C2)C1	-6.42% (inactive)	
CN1C(C(=O)Nc2ccccn2)=C(O)c2ccccc2S1(=O)=O		inactive and 25.1 µM (active)
CCCNC(=O)c1c(C)cc(=O)oc1C	-29% (inactive)	
O=C(O)CNCCc1ccccc1	3.94% [at 11.4 µM] (inactive)	
COc1ccc(Oc2ncc3nc(-c4cccs4)c(=O)n(C)c3n2)cc1	-1.75% (inactive)	
Cn1cnnc1SCC(=O)OCN1C(=O)c2ccccc2C1=O	21.6% (inactive)	
CC1(C)CC(=O)C/C(=N/NC(=O)CCCOc2ccc(Cl)cc2Cl)C1	-22.8% (inactive)	
CCOC(=O)C1=C(c2ccccc2)N=c2s/c(=C\c3cccc(O)c3)c(=O)n2C1c1cccs1 (centres undefined)		3.16 µM (active)
O=C1C(Cc2ccccc2)C(c2ccccc2)N1c1ccccc1 (centres undefined)	-24.3% (inactive)	
COc1cc(NC(=O)c2c(F)cccc2F)nc(OC)n1	1.76% (inactive)	
Cc1ccccc1S(=O)(=O)c1c(C)cc(-c2ccccc2)[nH]c1=O	-6.01% (inactive)	
CCNC(=O)c1ccc(-n2nc(C)cc2-c2ccccc2)cc1	6.71% (inactive)	
COc1ccc(S(=O)(=O)N2CCc3ccccc3C2)cc1OC	26.5% (inactive)	
Cc1cc(C)n(C(=O)CCCCCCCCC(=O)n2nc(C)cc2C)n1	-12.3% (inactive)	
c1ccc([C@H](CCN2CCCC2)c2ccccn2)cc1	12% [at 11.4 µM] (inactive)	
O=C(O)CC(O)C(=O)O (centres undefined)	-29% (inactive)	
COC(=O)[C@@H]1CC[C@H](C)[C@@H](c2ccc(C)cc2)N1C(=O)c1ccc(/C=N\OCC[C@@H]2C=C[C@H](OC(C)=O)[C@H](COC(C)=O)O2)cc1	6.79% [at 11.4 µM] (inactive)	

Structure (SMILES)	activity, negative = inhibition	AC50
Cc1nn(Cc2c(F)c(F)c(F)c(F)c2F)c(C)c1NC(=O)c1cccc(COc2ccc(Cl)cc2)c1	-24.2% (inactive)	
COc1ccc(N2CCN(Cc3nc4c(c(=O)[nH]c(=O)n4C)n3CCCc3ccccc3)CC2)cc1	-9.2% (inactive)	
O=c1c(-c2ccc(F)c(F)c2)nc2cncnc2n1-c1ccccc1	-7.35% (inactive)	
COC(=O)c1ccc(Oc2nc(N(C)C)nc(N3CCOCC3)n2)cc1	14% (inactive)	
COc1cccc(Cn2c(=O)c(-c3cn(C)c4ccccc34)nc3cnc(N4CCOCC4)nc32)c1	-6.4% (inactive)	
C/C(=N\NC(=O)c1cccc(C)c1)c1cccc(NC(=O)c2ccco2)c1	-0.781% (inactive)	
CCOC(=O)C(NC(C)=O)C(OC(C)=O)c1cccc(N(CCO)CCO)c1 (centres undefined)	-0.0705% (inactive)	
N[C@](CC1c2ccccc2Oc2ccccc21)(C(=O)O)[C@@H]1C[C@@H]1C(=O)O	8.73% (inactive)	
CCN(CC)c1ccc(/C=C/c2nc3ccccc3s2)cc1		28.2 µM (active)
COCCn1c(=O)c(-c2ccc(Cl)cc2)nc2cnc(Nc3ccccc3)nc21	-2.28% (inactive)	
COc1cc(Br)c(C(C)NC(=O)c2cccc(Br)c2)cc1OC (centres undefined)	-16.8% (inactive)	
COC(=O)c1c(NC(=O)c2ccco2)sc2c1CCC2	2.66% (inactive)	
CC(C)c1ccc(/C(C(=O)O)=C(\O)C(=O)O)cc1	0.432% [at 11.4 µM] (inactive)	
CN1CC[C@H](CN2c3ccccc3Sc3ccccc32)C1		0.126 µM (active)
CC(=O)c1c(O)cc(=O)n(-c2ccccc2)c1-c1cccc2ccccc12	-2.04% (inactive)	
Nc1cc(=O)[nH]c(N)n1	5.2% (inactive)	
Cc1c(OC(=O)c2ccc([N+](=O)[O-])cc2)c2c(c[n+]1C)COC(C)(C)OC2	8.33% (inactive)	
COc1ccc(C(O)P(=O)(OC(C)C)OC(C)C)cc1OC (centres undefined)	-13.6% (inactive)	
O=C(CNC(=O)OCc1ccccc1)NCC(=O)N1CCCC1C(=O)OCc1ccccc1 (stereo not drawn) (Cbz-Gly-Gly-[ξP]-OBn)	-22.2% (inactive)	
COc1n[nH]c2nncnc12	4.07% (inactive)	
COc1ccc(OC)c(CNC(=O)CCNC(=O)Cn2ccc3ccccc3c2=O)c1	1.01% (inactive)	
Cc1cc2ccccc2c[n+]1CC(O)C[n+]1cc2ccccc2cc1C		0.0251 µM (active)
Cc1ccc(/C=N\Nc2nc3ccc(Cl)cc3[nH]2)o1		3.55 µM (active)
